3T3 cytotox: Cytotoxic Profiling in NIH 3T3 Cell Line of Diverse Libraries Using Quantitative High-Throughput Screening; NIH 3T3 viability, CellTiter-Glo ATP luminescence, 48-72 h; Potency, µM (series often up to 96.7 µM), most hits filed as inhibitors; 4.3% of 94,000 active; AID 1345082, 2018; further: nearly all actives have a fitted effect of over 55% in size
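Mouse fibroblast NIH 3T3 cells, 400 per well, received compound via pintool and were incubated for 48 or 72 hr prior to CellTiter-Glo ATP luminescence measurement.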
GPT2 inh: Primary qHTS assay for inhibitors of Glutamate pyruvate transaminase 2 (GPT2); Alanine aminotransferase 2 (Homo sapiens), Q8TD30; Recombinant GPT2, coupled pyruvate oxidase/HRP Amplex Red fluorescence; Potency, µM (series often up to 57.7 µM), most hits filed as inhibitors; 0.25% of 100,000 active; further: nearly all actives have a fitted effect of over 60% in size
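Inhibition is scored from Amplex Red fluorescence generated when pyruvate oxidase and HRP act on pyruvate released by GPT2. Reactions contain 10ng/uL enzyme, 250uM a-KG and 2mM L-alanine and run 30 min at room temperature.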
FLuc inh: Firefly luciferase inhibition profiling of diverse chemical library using quantitative high-throughput screening | Potency, µM (doses to about 115 µM), usual class: inhibitors | Luciferin 4-monooxygenase (Photinus pyralis), P08659 | 2.5% of 76,000 active | purified P. pyralis luciferase, luminescence, biochemical; further: nearly all actives have a fitted effect of over 65% in size
Target sequence (P08659 whole entry, looked up): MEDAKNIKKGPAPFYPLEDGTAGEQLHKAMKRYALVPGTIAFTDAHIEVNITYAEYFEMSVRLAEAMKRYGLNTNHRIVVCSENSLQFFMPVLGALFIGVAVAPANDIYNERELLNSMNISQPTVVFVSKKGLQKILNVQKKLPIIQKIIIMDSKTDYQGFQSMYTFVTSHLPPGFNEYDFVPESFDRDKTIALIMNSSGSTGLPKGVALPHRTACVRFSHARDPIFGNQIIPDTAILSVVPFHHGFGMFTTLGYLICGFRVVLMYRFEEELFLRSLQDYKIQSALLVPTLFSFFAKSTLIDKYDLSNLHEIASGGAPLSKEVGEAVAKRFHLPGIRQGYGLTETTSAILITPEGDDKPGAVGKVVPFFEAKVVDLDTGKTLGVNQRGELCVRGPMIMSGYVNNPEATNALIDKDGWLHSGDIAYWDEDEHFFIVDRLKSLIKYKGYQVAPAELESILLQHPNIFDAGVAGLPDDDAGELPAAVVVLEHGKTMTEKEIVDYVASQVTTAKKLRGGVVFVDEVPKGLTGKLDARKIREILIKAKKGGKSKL
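Purified P. pyralis luciferase (10nM final) in 50mM Tris acetate pH 7.5, 10mM Mg acetate, 0.01% Tween-20, 0.05% BSA with 10uM D-luciferin and 10uM ATP. Compounds titrated qHTS. Luminescence imaged on CCD.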
NPR1 antag: Natriuretic polypeptide receptor (hNpr1) antagonism - Primary qHTS. AID 1347048, 2019. Atrial natriuretic peptide receptor 1 (Homo sapiens), P16066. 1.6% of 76,000 active. HEK293 hNpr1 GloSensor cGMP, ANP-stimulated luminescence. Potency, µM (top dose mostly 46.3 µM), most hits filed as inhibitors; calls by dose curve; further: nearly all actives have a fitted effect of over 60% in size
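Compound pre-incubated 30 min at room temperature on GloSensor-loaded HEK293 cells stably carrying hNpr1 and the pGS-40F cGMP biosensor. Stimulation uses hNppA at 0.1 nM final; luminescence is taken at baseline and 20 min post-agonist.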
HEK293 tox: Cytotoxic Profiling in HEK 293 Cell Line of Diverse Libraries Using Quantitative High-Throughput Screening; HEK 293 viability, ATP luminescence (CellTiter-Glo), 48-72 h; Potency, µM (highest dose often 115 µM), actives largely listed as inhibitors; 6.6% of 94,000 active; further: nearly all actives have a fitted effect of over 60% in size
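Pintool-delivered compounds were incubated with HEK 293 cells (250 cells/well) at 37 degree Celsius for 48 or 72 hr. ATP-dependent luminescence (CellTiter-Glo) then reported remaining viable cells.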
Numbers stand for hits. Compounds with a hit are over-represented: about 10% of the library has one in this group of screens. Unless noted, the call rests on the fitted dose curve; in most records, active means well fitted curve in the direction sought with a large enough effect; inconclusive means small, poorly fitted or top-dose-only effect, or another doubt; inactive means no such curve, though single readings can be large; an effect the other way counts as inactive or inconclusive.

COc1ccc(CC(=O)NC2CCN(C(=O)c3cccc(-c4ccc(OC)nn4)c3)CC2)cc1 was read as 3T3 cytotox inactive and HEK293 tox inactive.
`COC1CCN(C(=O)Cc2c[nH]c3ncc(-c4cccnc4)cc23)CC1` gave 3T3 cytotox 79µM, GPT2 inh inactive, FLuc inh inactive, NPR1 antag inactive and HEK293 tox inactive.
O=C(Cc1c[nH]c2ncc(-c3ccoc3)cc12)N1CCOCC1 was read as 3T3 cytotox inconclusive, GPT2 inh inactive, FLuc inh inactive, NPR1 antag inactive and HEK293 tox inconclusive.
For COc1ccc(C(=O)N2CCCn3nc(C)c(-c4ccccc4-c4ccccc4)c32)cn1 the results were 3T3 cytotox inconclusive, GPT2 inh inactive, FLuc inh inactive, NPR1 antag inactive and HEK293 tox inconclusive.
c1ccc(-c2noc(-c3cncnc3N3CCN(c4ccccc4)CC3)n2)cc1 was read as 3T3 cytotox inconclusive, GPT2 inh inactive, FLuc inh inconclusive, NPR1 antag inactive and HEK293 tox 45µM.
C=CCOc1c(OC)ccc2c1CN(CCOC)C(=O)CCN2CC(O)Cc1ccccc1 (stereo not drawn) was read as 3T3 cytotox inactive and HEK293 tox inconclusive.
Screening Cc1nn(-c2ccccc2)c2c1C(C(C)C)N(C1CCCN(C(=O)C3CC3)C1)C2=O (stereo not drawn) returned 3T3 cytotox inconclusive and HEK293 tox 28.2µM.
Screening COC(=O)N1CCC(C(=O)N2CCCC2c2nc3ccncc3[nH]2)CC1 (stereo not drawn) returned 3T3 cytotox inactive, GPT2 inh inactive and HEK293 tox inactive.
For C=CCOCC(O)CN1CCC(=O)N(C2CCCC2)Cc2c1ccc(OC)c2OCC=C (stereo not drawn) the results were 3T3 cytotox inactive and HEK293 tox inconclusive.
Cc1nn(Cc2ccccc2)c(C)c1[C@@H]1C=C[C@@H](NC(=O)c2ccc(F)c(Cl)c2)C1 was read as 3T3 cytotox inconclusive, GPT2 inh inactive, FLuc inh inactive, NPR1 antag inconclusive and HEK293 tox 28µM.
`COc1ccc(C2Cn3cnc(C(=O)N4CCC(C(=O)Nc5ccccc5)CC4)c3CO2)cc1` (stereo not drawn) gave 3T3 cytotox inactive, GPT2 inh inactive, FLuc inh inconclusive, NPR1 antag inactive and HEK293 tox inactive.
For CC1(C)C(=O)N(CCOc2ccccc2)[C@H]2CN(c3cccc(C(F)(F)F)c3)C[C@@H]2[S+]1(=O)[O-] the results were 3T3 cytotox 11.2µM, GPT2 inh inactive, FLuc inh inactive, NPR1 antag inactive and HEK293 tox 17.8µM.
COc1ccccc1-c1cccc(C(=O)N2CCC[C@H]2C(=O)NCc2cccc(Cl)c2)c1 was read as 3T3 cytotox inconclusive, GPT2 inh inactive and HEK293 tox inconclusive.
For CS(=O)(=O)Nc1ccc(C2(C(=O)NCc3ccccc3Cl)CCCCC2)cc1 the results were 3T3 cytotox 35µM, GPT2 inh inactive, FLuc inh inactive, NPR1 antag inactive and HEK293 tox inconclusive.
O=C(NCc1cccc(F)c1)C1CCN(c2nccc(Nc3ccccc3Cl)n2)CC1 was read as 3T3 cytotox inconclusive, GPT2 inh inactive and HEK293 tox 45µM.
CC(=O)c1ccc(NC(=O)N2Cc3[nH]cnc3C[C@H]2c2nc(-c3ccccc3)no2)cc1 was read as 3T3 cytotox inactive, GPT2 inh inactive, FLuc inh inactive, NPR1 antag inactive and HEK293 tox inactive.
Screening Cc1c(-c2ccccc2F)[nH]c2ccc(CNC(=O)Cn3ccc(=O)[nH]c3=O)cc12 returned 3T3 cytotox 45µM, GPT2 inh inactive, FLuc inh 10µM, NPR1 antag inactive and HEK293 tox 45µM.
For O=S(=O)(c1cccc2ccccc12)N1CCCC(CO)(Cc2cccc(Cl)c2)C1 (stereo not drawn) the results were 3T3 cytotox 45µM, GPT2 inh inactive, FLuc inh inactive, NPR1 antag inactive and HEK293 tox inconclusive.
Screening CC(C)n1nc(OC(C)(C)C(=O)Nc2cccnc2)c2cc(CN3CCOCC3)ccc21 returned 3T3 cytotox 28.2µM, GPT2 inh inactive, FLuc inh inactive, NPR1 antag inactive and HEK293 tox inactive.
`O=C(Nc1cccc(F)c1)[C@@H]1C[C@@H](c2ccc(F)cc2)N([S+](=O)([O-])c2cccnc2)C1` gave 3T3 cytotox inconclusive, GPT2 inh inactive, FLuc inh inactive, NPR1 antag inactive and HEK293 tox inconclusive.
`O=C(c1ccc2ncccc2c1)N1CCOC(c2ccc(Cl)c(Cl)c2)C1` (stereo not drawn) gave 3T3 cytotox inconclusive, GPT2 inh inactive, FLuc inh inactive, NPR1 antag inconclusive and HEK293 tox inconclusive.
`O=C(c1ccc(Br)o1)N1CCCN(c2cc(-c3ccc(F)cc3)[nH]n2)CC1` gave 3T3 cytotox inconclusive, GPT2 inh inactive, FLuc inh inactive, NPR1 antag inactive and HEK293 tox inconclusive.
For COCC(=O)N1CCN(C(=O)NC(C)C)C[C@H]1C(=O)N[C@H](Cc1cccnc1)C(=O)OC the results were 3T3 cytotox inactive, GPT2 inh inactive, FLuc inh inactive, NPR1 antag inactive and HEK293 tox inactive.
Cc1noc(C)c1CCC(=O)N1CCC(C2CCN(S(C)(=O)=O)CC2)C1 (stereo not drawn) was read as 3T3 cytotox inactive, GPT2 inh inactive, FLuc inh inactive, NPR1 antag inactive and HEK293 tox inactive.
CCc1cccc(NC(=O)N2CCCC(c3noc(COc4ccccc4)n3)C2)c1 (stereo not drawn) was read as 3T3 cytotox 32µM, GPT2 inh inactive, FLuc inh inactive, NPR1 antag inconclusive and HEK293 tox inconclusive.
O=C(Nc1ccc(Cl)cc1)N1CCCC(c2nn(-c3ccccn3)c(=O)[nH]2)C1 (stereo not drawn) was read as 3T3 cytotox 35.5µM, GPT2 inh inactive and HEK293 tox 39.8µM.
For CC1=C[C@@H](CNCc2ccncc2)[C@H](C(C)C)C[C@H]1Cc1nnc(-c2ccc(C)cc2)o1 the results were 3T3 cytotox inconclusive, GPT2 inh inactive, FLuc inh inactive, NPR1 antag inconclusive and HEK293 tox inconclusive.
For COc1ccc(-c2noc(CC3CCN(C(=O)c4cc(OC)c(OC)c(OC)c4)CC3)n2)cc1 the results were 3T3 cytotox 12.6µM, GPT2 inh inactive, FLuc inh inactive, NPR1 antag inconclusive and HEK293 tox inconclusive.
For CCc1ccc(C(=O)N2CCC(c3n[nH]c(=O)n3Cc3ccc(C)cc3)CC2)cc1 the results were 3T3 cytotox inconclusive, GPT2 inh inactive, FLuc inh inactive, NPR1 antag inactive and HEK293 tox inconclusive.
O=C(Nc1ccc([C@@H](O)[C@H]2COCC(=O)N2Cc2ccccc2)cc1)c1ccc(F)cc1 was read as 3T3 cytotox inconclusive, GPT2 inh inactive, FLuc inh inactive, NPR1 antag inactive and HEK293 tox 100µM.
COc1ccc2nc([C@H]3CCN(C(C)C)C3)[nH]c2c1 was read as 3T3 cytotox inactive, GPT2 inh inactive, FLuc inh 22.4µM, NPR1 antag inconclusive and HEK293 tox inactive.
`O=C(c1ccc(Cl)nc1)N1CCC(c2nn(Cc3ccccc3)c(=O)[nH]2)CC1` gave 3T3 cytotox inactive, GPT2 inh inactive, FLuc inh inactive, NPR1 antag inactive and HEK293 tox inactive.
For O=C(O)c1ccc(-c2cc(C(F)(F)F)ccc2Cl)cc1 the results were 3T3 cytotox inactive, GPT2 inh inactive and HEK293 tox inactive.

High-throughput results deposited in PubChem BioAssay by National Center for Advancing Translational Sciences (NCATS).
